These are literature values, as cited in PubChem BioAssay AID977608.

SMILES strings stand for the structures. Among all 4,300 compounds or so, about 4,300 (100%) were called active. The limit is not given here; nearly all actives have IC50 up to about 1400 µM. So high a share suggests a set chosen from earlier hits. The list shows a part of the results. Positions of bridges follow the written chain, without caps; N, C: chain ends. Bridge positions count the residues as written; N and C are the ends. Non-standard residues stand in square brackets, D forms with d. Square brackets hold non-standard residues; d marks the D form. Residues, ends and D or L forms follow the SMILES beside them. Peptide text beside a SMILES is read from it. *: point of attachment. Phe(3,5-F2) = N[C@@H](Cc1cc(F)cc(F)c1)C(=O)O; Orn(CH(NH2)2) = NC(N)NCCC[C@H](N)C(=O)O; Pip(4S-Me) = C[C@H]1CCN[C@H](C(=O)O)C1; X1 = CC[C@H](C)C/C=C/C(=O)*

The nature of the data set: protein-ligand inhibition affinities from structures – PDB-derived complexes (AID 977608).

Broadly, the IC50 is the concentration needed to halve the response being measured. `CSCC[C@H](NC(=O)[C@@H]1CSSC[C@H](NC(=O)[C@H](CC(N)=O)NC(=O)[C@@H](N)CCCNC(N)N)C(=O)N[C@@H](Cc2ccccc2)C(=O)N[C@@H](CCC(=O)O)C(=O)N[C@@H](CO)C(=O)N[C@@H](C(C)C)C(=O)N[C@@H](C)C(=O)N[C@@H](C)C(=O)N[C@@H](CC(C)C)C(=O)N[C@@H](CCCNC(N)N)C(=O)N[C@@H](CCCNC(N)N)C(=O)N1)C(=O)N[C@@H](Cc1ccc(O)cc1)C(=O)NCC(=O)O` (H-[Orn(CH(NH2)2)]NCFESVAAL[Orn(CH(NH2)2)][Orn(CH(NH2)2)]CMYG-OH; disulfide 3-13): the half-maximal inhibitory concentration (IC50) (literature IC50, protein: Insulin-like growth factor IB(IGF-I), PDB entry 1pmx) was 7.2 µM (active).

Take `CC[C@H](C)[C@@H]1NC(=O)[C@H](CC(=O)O)NC(=O)[C@@H](NC(=O)[C@H](CCC(=O)O)NC(=O)[C@H](CC(N)=O)NC(=O)CNC(=O)CN)CSSC[C@@H](C(=O)N[C@@H](Cc2ccccc2)C(=O)N[C@@H](CCC(=O)O)C(=O)N[C@@H](CCCNC(N)N)C(=O)N[C@@H](CC(C)C)C(=O)O)NC(=O)[C@H](CCC(=O)O)NC(=O)[C@H](Cc2c[nH]c3ccccc23)NC(=O)[C@H](CCC(=O)O)NC(=O)[C@H](Cc2c[nH]c3ccccc23)NC(=O)[C@H](CCSC)NC(=O)[C@H](CCCNC(N)N)NC(=O)[C@H](C)NC1=O` (H-GGNECDIA[Orn(CH(NH2)2)]MWEWECFE[Orn(CH(NH2)2)]L-OH; disulfide 5-15): where the note is “literature IC50, protein: Vascular endothelial growth factor(VEGF), PDB entry 1kat”, the half-maximal inhibitory concentration (IC50) was 1 µM (active).

Turning to `CC[C@@H]1C(=O)N(C)c2cnc(-n3ccnc3-c3cscn3)nc2N1C1CCCC1`, the IC50 (literature IC50, protein: Serine/threonine-protein kinase PLK2 (C83S, V87T, A119S, A216S, C259A, C291S, L335T mutation), PDB entry 4i6h) is 0.005 µM (active).

On to `CC[C@@H]1C(=O)N(C)c2cnc(-n3ccnc3-c3ccccc3)nc2N1C1CC=CC1`, for which, for the setting “literature IC50, protein: Serine/threonine-protein kinase PLK2 (C83S, V87T, A119S, A216S, C259A, C291S, L335T mutation), PDB entry 4i6f”, the IC50 was 0.005 µM (active).

Consider `CC[C@H](C)C/C=C/C(=O)N[C@@H](Cc1cc(F)cc(F)c1)C(=O)N[C@@H]1C(=O)N2CCC[C@H]2C(=O)N2CC[C@H](C)C[C@H]2C(=O)N[C@@H](C)C(=O)N2CCC[C@H]2C(=O)O[C@@H]1C` (X1-[Phe(3,5-F2)]TP[Pip(4S-Me)]AP; ester 2-C), for which the IC50 (literature IC50, protein: ATP-dependent Clp protease proteolytic subunit 1 ClpP1, PDB entry 4u0g) was 5.1 µM (active).

For `Oc1ccc(-n2ccnc2)cc1`, the half-maximal inhibitory concentration (IC50) (literature IC50, protein: Polymerase PA, PDB entry 4m5r) was 1000 µM (active).

For `c1cc2nc(N[C@H]3CCCNC3)c3cc[nH]c3n2n1`, under “literature IC50, protein: MAP kinase-activated protein kinase 2, PDB entry 3wi6”, the IC50 was 4.7 µM (active).

In the case of `O=C(O)c1ccc2occc2c1`, the IC50 (literature IC50, protein: Dengue virus 3 non-structural protein 5, PDB entry 4ctj) was 3120 µM (active).

As for `N[C@@H](CCNC(=O)N1CCn2c(ccc2C(F)(F)F)C1)Cc1cc(F)c(F)cc1F`, under “literature IC50, protein: Dipeptidyl peptidase 4, DPP4, PDB entry 4j3j”, the concentration for half-maximal inhibition (IC50) is 0.031 µM (active).

As for `COc1ccc(Cl)cc1NCC(=O)NC1CCC(n2c(=O)[nH]c3ccccc32)CC1` (stereo unspecified), the IC50 (literature IC50, protein: Tankyrase-1, PDB entry 4k4e) is 0.024 µM (active).

As to `COc1nc2c(cc1-c1c(C)noc1C)ncc1[nH]c(=O)n(-c3ccccc3OC(F)(F)F)c12`, under “literature IC50, protein: BROMODOMAIN-CONTAINING PROTEIN 4, PDB entry 4bw4”, the IC50 was 0.63 µM (active).
